According to PubChem BioAssay AID652042 (Broad Institute, 2013):
About 350 (32%) of roughly 1,100 compounds were called active. A selection follows. Measured potencies and affinities stand elsewhere. A number with no mark means an inactive call. No rule for the calls is given here.

Assay: viability loss in CEM21 cells – cell-based, CellTiter-Glo luminescence, cherry-picked, cytotoxicity control for viral fusion inhibitor project, dose response (AID 652042)
Conditions: CellTiter-Glo ATP luminescence, 24 h; series mostly up to 35 µM

Row | Compound | activity change, negative = cytotoxicity
1 | CC(C)(C)OC(=O)N1CCc2onc(-c3ccc(Br)cc3)c2C1=O | inactive
2 | C=CC[n+]1c(-c2ccc(C)cc2)csc1NNC(=O)Nc1ccccc1 | 1.1% [at 8 µM]
3 | COc1ccc(C(C)=O)cc1CC1(C)C(=O)Nc2ccc(-c3ccccc3OC)cc21 (stereo unspecified) | inactive
4 | COc1cc(OCC(=O)NC(C)C)cc2c1C(=O)O[C@@H](C)CCCC(=O)CCCCC2 | inactive
5 | CSc1cccc(N2CC(C(=O)Nc3cccc(S(=O)(=O)N4CCCC4)c3)CC2=O)c1 (stereo unspecified) | inactive
6 | CSc1ccc(CN(C)C(=O)c2cccc(S(=O)(=O)N3CCN(Cc4ccccc4)CC3)c2)cc1 | inactive
7 | COc1cc(NC2c3ccccc3C(=O)N2Cc2ccc3c(c2)OCO3)cc(OC)c1OC (stereo unspecified) | inactive
8 | O=C(NC12CC3CC(CC(C3)C1)C2)OCCNC1CCCCC1 | inactive
9 | O=C1CCCC2=C1C(c1cccs1)Nc1ccccc1N2 (stereo unspecified) | inactive
10 | CC[C@]1(C(=O)OC)[C@H]2C(=O)N(Cc3ccccc3)C(=O)[C@H]2[C@H]2CN=C(SCc3ccc(C#N)cc3)N21 | inactive
11 | CCOc1ccc(NS(=O)(=O)c2ccc(C(=O)N(C)CCc3ccc(OC)c(OC)c3)cc2)cc1 | inactive
12 | CC(C)C[C@@H](CN(C)N=O)N(C[C@H](Cc1ccccc1)N(CCc1ccccc1)N=O)N=O | inactive
13 | CCc1nc2ccc(C(=O)N3CCN(C(=O)c4ccco4)CC3)cn2c1N(C)Cc1ccc(OC)cc1 | inactive
14 | C[C@@]12C(=O)N(Cc3ccccc3)CC(=O)N1[C@H]1c3ccccc3OC[C@@H]1[C@@H]2c1ccccc1 | inactive
15 | O=S1(=O)c2c(cccc2N2CCCCC2)O[C@H](COCc2ccccc2)CN1C1CC1 | inactive
16 | Cc1oc(-c2ccc(Cl)cc2)nc1CN1CCCC(C(=O)NCc2cccnc2)C1 (stereo unspecified) | inactive
17 | COc1ccc(CCNC(=O)C2CCCN(Cc3nc(-c4cccc(Cl)c4)oc3C)C2)cc1OC (stereo unspecified) | inactive
18 | Nc1cc(-c2ccccc2)nn1S(=O)(=O)c1ccc(F)cc1 | inactive
19 | c1cnc2ccc(C(c3nnnn3C3CCCCC3)N3CCCCC3)cc2c1 (stereo unspecified) | inactive
20 | C=CCNc1ncnc2ccc(Br)cc12 | inactive
21 | c1ccc(CNc2ncnc3ccccc23)cc1 | inactive
22 | CCN(C[C@H]1N[C@@](C)(C(=O)OC)[C@H]2C(=O)N(Cc3ccccc3)C(=O)[C@@H]12)S(=O)(=O)c1ccc(C(C)(C)C)cc1 | inactive
23 | CC1(Cc2ccc(Cl)cc2)C(=O)Nc2ccc(-c3cccnc3)cc21 (stereo unspecified) | inactive
24 | O=C(CNc1ccc(F)cc1)c1ccccc1 | inactive
25 | O=C(CCCCn1c(=O)[nH]c2ccccc2c1=O)N1CCN(c2cccc(C(F)(F)F)c2)CC1 | inactive
26 | COc1cccc(Cl)c1NC(=O)N1CCc2c([nH]c3ccccc23)C1C(F)(F)F (stereo unspecified) | inactive
